High-throughput results as filed in PubChem.
Vif-A3F inh = qHTS for Inhibitors of Vif-A3F Interactions: qHTS; HeLa A3F-eYFP + Vif (tagged APOBEC3F with the HIV-1 protein that degrades it), YFP fluorescence increase; Potency, µM (doses to about 46.1 µM), without a hit: at the top dose activity, negative = active; 0.2% of 390,000 active; AID 602313, 2012; also: potency is read from the fitted curve at half-maximal effect; % of control where 0% means no effect; nearly all actives have a fitted effect of over 65% in size
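HeLa cells stably expressing Vif plus C-terminally eYFP-tagged A3F were seeded, incubated overnight at 37 deg C, dosed with compound, incubated overnight again at 37 deg C. Yellow fluorescence (Ex 488/Em 500-530) reported blocked Vif-mediated A3F-eYFP degradation.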
PLK1 PBD block = qHTS for Inhibitors of PLK1-PDB (polo-like kinase 1 - polo-box domain): Primary Screen | Serine/threonine-protein kinase PLK1 (Homo sapiens), P53350 | Plk1 PBD binding of FITC phosphopeptide, fluorescence polarization | Potency, µM, for inactives: max response, negative = inhibition, hits mostly inhibitors | 2.8% of 360,000 active | AID 720504, 2013; also: potency is read from the fitted curve at half-maximal effect; series mostly up to about 57 µM; % is scaled to controls: 0 for no effect and ±100 for the full control effect; nearly all actives have a fitted effect of over 65% in size
TSHR antagonist = Antagonists of the Thyroid Stimulating Hormone Receptor: HTS campaign; 0.2% of 330,000 active; Thyrotropin receptor (Homo sapiens), P16473; TSHR-expressing cells, TSH-stimulated cAMP HTRF, 2 h; stronger effect = lower value; AID 504810, 2011; activity change, negative = inhibition, % at 11.5 µM;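 active = activity change below a set negative limit, meaning inhibition stronger than a set level, cut at about -70% in these data; inconclusive = activity change between two set negative limits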; also: % is scaled to controls: 0 for no effect and ±100 for the full control effect
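Read-out is FRET at 665 nm (cryptate excitation 337 nm) from a cryptate-tagged anti-cAMP antibody, competed by cell cAMP against cAMP-d2. Compounds are tested on freshly harvested TSHR cells challenged with 4nM TSH (EC80) for 2 hours at 37 deg C.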
VDR inhibitor = Inhibitors of the vitamin D receptor (VDR): qHTS. Vitamin D3 receptor (Homo sapiens), P11473. Potency, µM, inactives show max response, negative = inhibition, most hits filed as inhibitors. AID 504847, 2011. 0.93% of 400,000 active. VDR-SRC2-3 peptide fluorescence polarization, 2 h; also: potency is read from the fitted curve at half-maximal effect; % is scaled to controls: 0 for no effect and ±100 for the full control effect
Target sequence (P11473 whole entry, looked up): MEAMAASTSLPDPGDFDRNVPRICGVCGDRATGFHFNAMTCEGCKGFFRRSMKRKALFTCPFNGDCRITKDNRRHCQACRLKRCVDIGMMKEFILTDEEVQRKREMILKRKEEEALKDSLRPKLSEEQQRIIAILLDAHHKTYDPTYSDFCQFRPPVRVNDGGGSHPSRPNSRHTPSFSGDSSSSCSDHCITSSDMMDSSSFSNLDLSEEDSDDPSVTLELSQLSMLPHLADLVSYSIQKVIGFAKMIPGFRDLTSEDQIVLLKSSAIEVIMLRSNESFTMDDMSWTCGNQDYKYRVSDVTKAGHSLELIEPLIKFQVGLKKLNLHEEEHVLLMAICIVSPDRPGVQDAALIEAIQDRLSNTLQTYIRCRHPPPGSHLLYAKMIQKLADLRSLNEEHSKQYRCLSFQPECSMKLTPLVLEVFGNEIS
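The screen uses fluorescence polarization to detect compounds that interfere with recruitment of the SRC2-3 coactivator peptide to VDR; plates are read after 2 h at room temperature.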
Vif-APOBEC3G blk = qHTS for Inhibitors of Vif-A3G Interactions: qHTS. DNA dC->dU-editing enzyme APOBEC-3G (Homo sapiens), Q9HC16. HeLa A3G-eYFP + Vif (tagged APOBEC3G with the HIV-1 protein that degrades it), YFP fluorescence, overnight. Potency, µM (highest dose often 46.1 µM), for the others: at the top dose activity, negative = active, most hits filed as inhibitors. 0.076% of 410,000 active. AID 602310, 2012; also: potency is read from the fitted curve at half-maximal effect; % is scaled to controls: 0 for no effect and ±100 for the full control effect; nearly all actives have a fitted effect of over 60% in size
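HeLa cells stably expressing Vif and C-terminally eYFP-tagged A3G, seeded overnight at 37 deg C, then exposed to compound by pintool overnight at 37 deg C. Rise in yellow fluorescence (Ex 488/Em 500-530, Acumen) marks blocked Vif-driven A3G degradation.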
Numbers without * were called inactive; ? = inconclusive; · = no result shown. Hits are enriched below; roughly 3.1% of the tested compounds scored in any of these assays. Unless noted, calls follow the shape of the dose curve; as a rule, active = well fitted curve in the direction sought with a large enough effect; inconclusive = small, poorly fitted or top-dose-only effect, or another doubt; inactive = no such curve, though single readings can be large; an effect the other way counts as inactive or inconclusive.

SMILES | Vif-A3F inh | PLK1 PBD block | TSHR antagonist | VDR inhibitor | Vif-APOBEC3G blk
COc1ccc(S(=O)(=O)c2cc3cc(C(C)(C)C)cc(O)c3oc2=O)cc1 | 0.1% | · | · | -16.5% | -28.4%
CCOC(=O)c1c(C)[nH]c(C(=O)COC(=O)c2ccc(F)c(S(=O)(=O)N3CCOCC3)c2)c1C | -0.1% | 26.7µM* | -2.6 | -6.4% | -6.8%
NC(=O)NC(=O)COC(=O)c1sc2ccccc2c1Cl | -14.2% | 13.4µM* | -0.5 | ? | 1.6%
CCOc1ccc(/C=N/OCC(=O)NCc2ccco2)cc1 | -13.5% | 15µM* | -6.1 | ? | -4.4%
C[C@]12CCC(=O)C=C1CC[C@@H]1[C@@H]2[C@@H](O)C[C@@]2(C)[C@H]1CC[C@]2(O)C(=O)COP(=O)(O)O | · | · | · | 0.4% | ·
COc1ccc(C(=O)n2nnc3ccccc32)cc1Br | -1.6% | 1.5µM* | 10.3 | -7.0% | 0.5%
c1nc(NC2CC2)c2cc(-c3ccoc3)ccc2n1 | · | · | · | 39.8µM* | ·
COc1ccc(NC(=O)c2ccc(N3CCOCC3)nc2)cc1 | 3.0% | -10.5% | -0.3 | 13.0% | -4.3%
CCOc1ccc(Nc2nc3cc(S(=O)(=O)N(CC)CC)ccc3o2)cc1 | -0.8% | 5.32µM* | -14.2 | 79.4µM* | 0.8%
COc1ccc(N(C(C)C(=O)NN=C2CCCCCCC2)S(C)(=O)=O)cc1 (stereo not drawn) | 0.8% | 26.7µM* | 13.6 | -6.9% | -2.3%
CCOc1cc(N2CCOCC2)c(OCC)cc1NC(=O)c1cccc(S(=O)(=O)N2CCOCC2)c1 | 15.7% | -5.1% | -88.5* | 3.7% | 0.4%
CCOc1ccc(N(CC)C(=O)COc2cc(=O)n(CC)c3ccccc23)cc1 | -13.1% | 26.7µM* | -0.1 | -23.1% | -0.2%
CC(C)CNc1nc(=S)nc(N(C)C)[nH]1 | -4.8% | -6.8% | 2.5 | -14.2% | 5.9%
CCCC(O)(CCC)C(=O)NN1CCCCC1 | -0.7% | 18.9µM* | 7.0 | 79.4µM* | -1.0%
CCN(CC)CCCOc1nc(C)nc2c1oc1ccccc12 | -11.1% | -2.5% | 7.0 | -17.2% | -1.1%
C[C@H]1CN([C@@H](C)CO)C(=O)c2cc(NS(=O)(=O)c3ccc(Cl)cc3)ccc2O[C@@H]1CN(C)CC1CCCCC1 | -17.7% | -6.8% | 5.0 | 89.1µM* | 0.9%
Cc1cc(NC(=O)C2CC2)ncc1NC(=O)c1ccccn1 | 1.9% | 26.7µM* | -4.3 | -8.2% | 0.7%
N#C/C(=C\c1cccs1)C(=O)c1ccccc1Cl | -18.4% | 1.5µM* | -12.1 | 35.5µM* | -29.4%
CN1CCc2cc(O)c(O)cc2C1Cc1ccc(O)c(O)c1 (stereo not drawn) | · | · | · | -10.6% | ·
COc1cccc(OCc2nnc(SCc3cc(=O)[nH]c4ccccc34)o2)c1 | 12.0% | 23.8µM* | -8.0 | -13.8% | 0.7%
CC(=O)NC1C(=O)N(CCc2ccccc2)c2ccc(Br)cc21 (stereo not drawn) | 0.5% | -6.0% | 11.0 | 4.6% | 0.3%
CC1CCC(C(C)C)C(OC(=O)C[n+]2cccc(C(N)=O)c2)C1 (stereo not drawn) | -6.9% | 2.38µM* | 1.4 | ? | -2.3%
COc1ccc2[nH]cc(CCO)c2c1 | · | · | · | -1.5% | ·
CCOC(=O)c1sc(N/N=C/c2cccc(C)c2)nc1C | -3.4% | -8.8% | -5.1 | 3.3% | -1.2%
Cc1cc(Cl)ccc1OCCn1cncn1 | -0.3% | 4.4% | 6.4 | -7.8% | -8.7%
S=C(NNC(=S)Nc1ccc(Cl)cc1)NNc1ccccc1 | 0.2% | 7.52µM* | · | · | 3.5%
Cc1c([N+](=O)[O-])cnc2ccccc12 | · | · | · | · | -3.3%
O=C1CC2(CCCC2)CC(=O)N1CCCCNCC1COc2ccccc2O1 (stereo not drawn) | · | · | · | -1.4% | ·
COc1cccc(-c2nccc(N(C)Cc3ccco3)n2)c1 | · | · | · | 35.5µM* | ·
